mHTT-CaM PPI inh: mHTT-calmodulin interaction abrogation; P42858; AlphaScreen His-mHTT/GST-CaM binding, luminescence; inhibition, % at 15 µM; 3.6% of 190,000 active; AID 1671202;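 also: 0% = both proteins with DMSO and 100% = one protein alone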
Target sequence (P42858 whole entry, looked up, stated change not applied): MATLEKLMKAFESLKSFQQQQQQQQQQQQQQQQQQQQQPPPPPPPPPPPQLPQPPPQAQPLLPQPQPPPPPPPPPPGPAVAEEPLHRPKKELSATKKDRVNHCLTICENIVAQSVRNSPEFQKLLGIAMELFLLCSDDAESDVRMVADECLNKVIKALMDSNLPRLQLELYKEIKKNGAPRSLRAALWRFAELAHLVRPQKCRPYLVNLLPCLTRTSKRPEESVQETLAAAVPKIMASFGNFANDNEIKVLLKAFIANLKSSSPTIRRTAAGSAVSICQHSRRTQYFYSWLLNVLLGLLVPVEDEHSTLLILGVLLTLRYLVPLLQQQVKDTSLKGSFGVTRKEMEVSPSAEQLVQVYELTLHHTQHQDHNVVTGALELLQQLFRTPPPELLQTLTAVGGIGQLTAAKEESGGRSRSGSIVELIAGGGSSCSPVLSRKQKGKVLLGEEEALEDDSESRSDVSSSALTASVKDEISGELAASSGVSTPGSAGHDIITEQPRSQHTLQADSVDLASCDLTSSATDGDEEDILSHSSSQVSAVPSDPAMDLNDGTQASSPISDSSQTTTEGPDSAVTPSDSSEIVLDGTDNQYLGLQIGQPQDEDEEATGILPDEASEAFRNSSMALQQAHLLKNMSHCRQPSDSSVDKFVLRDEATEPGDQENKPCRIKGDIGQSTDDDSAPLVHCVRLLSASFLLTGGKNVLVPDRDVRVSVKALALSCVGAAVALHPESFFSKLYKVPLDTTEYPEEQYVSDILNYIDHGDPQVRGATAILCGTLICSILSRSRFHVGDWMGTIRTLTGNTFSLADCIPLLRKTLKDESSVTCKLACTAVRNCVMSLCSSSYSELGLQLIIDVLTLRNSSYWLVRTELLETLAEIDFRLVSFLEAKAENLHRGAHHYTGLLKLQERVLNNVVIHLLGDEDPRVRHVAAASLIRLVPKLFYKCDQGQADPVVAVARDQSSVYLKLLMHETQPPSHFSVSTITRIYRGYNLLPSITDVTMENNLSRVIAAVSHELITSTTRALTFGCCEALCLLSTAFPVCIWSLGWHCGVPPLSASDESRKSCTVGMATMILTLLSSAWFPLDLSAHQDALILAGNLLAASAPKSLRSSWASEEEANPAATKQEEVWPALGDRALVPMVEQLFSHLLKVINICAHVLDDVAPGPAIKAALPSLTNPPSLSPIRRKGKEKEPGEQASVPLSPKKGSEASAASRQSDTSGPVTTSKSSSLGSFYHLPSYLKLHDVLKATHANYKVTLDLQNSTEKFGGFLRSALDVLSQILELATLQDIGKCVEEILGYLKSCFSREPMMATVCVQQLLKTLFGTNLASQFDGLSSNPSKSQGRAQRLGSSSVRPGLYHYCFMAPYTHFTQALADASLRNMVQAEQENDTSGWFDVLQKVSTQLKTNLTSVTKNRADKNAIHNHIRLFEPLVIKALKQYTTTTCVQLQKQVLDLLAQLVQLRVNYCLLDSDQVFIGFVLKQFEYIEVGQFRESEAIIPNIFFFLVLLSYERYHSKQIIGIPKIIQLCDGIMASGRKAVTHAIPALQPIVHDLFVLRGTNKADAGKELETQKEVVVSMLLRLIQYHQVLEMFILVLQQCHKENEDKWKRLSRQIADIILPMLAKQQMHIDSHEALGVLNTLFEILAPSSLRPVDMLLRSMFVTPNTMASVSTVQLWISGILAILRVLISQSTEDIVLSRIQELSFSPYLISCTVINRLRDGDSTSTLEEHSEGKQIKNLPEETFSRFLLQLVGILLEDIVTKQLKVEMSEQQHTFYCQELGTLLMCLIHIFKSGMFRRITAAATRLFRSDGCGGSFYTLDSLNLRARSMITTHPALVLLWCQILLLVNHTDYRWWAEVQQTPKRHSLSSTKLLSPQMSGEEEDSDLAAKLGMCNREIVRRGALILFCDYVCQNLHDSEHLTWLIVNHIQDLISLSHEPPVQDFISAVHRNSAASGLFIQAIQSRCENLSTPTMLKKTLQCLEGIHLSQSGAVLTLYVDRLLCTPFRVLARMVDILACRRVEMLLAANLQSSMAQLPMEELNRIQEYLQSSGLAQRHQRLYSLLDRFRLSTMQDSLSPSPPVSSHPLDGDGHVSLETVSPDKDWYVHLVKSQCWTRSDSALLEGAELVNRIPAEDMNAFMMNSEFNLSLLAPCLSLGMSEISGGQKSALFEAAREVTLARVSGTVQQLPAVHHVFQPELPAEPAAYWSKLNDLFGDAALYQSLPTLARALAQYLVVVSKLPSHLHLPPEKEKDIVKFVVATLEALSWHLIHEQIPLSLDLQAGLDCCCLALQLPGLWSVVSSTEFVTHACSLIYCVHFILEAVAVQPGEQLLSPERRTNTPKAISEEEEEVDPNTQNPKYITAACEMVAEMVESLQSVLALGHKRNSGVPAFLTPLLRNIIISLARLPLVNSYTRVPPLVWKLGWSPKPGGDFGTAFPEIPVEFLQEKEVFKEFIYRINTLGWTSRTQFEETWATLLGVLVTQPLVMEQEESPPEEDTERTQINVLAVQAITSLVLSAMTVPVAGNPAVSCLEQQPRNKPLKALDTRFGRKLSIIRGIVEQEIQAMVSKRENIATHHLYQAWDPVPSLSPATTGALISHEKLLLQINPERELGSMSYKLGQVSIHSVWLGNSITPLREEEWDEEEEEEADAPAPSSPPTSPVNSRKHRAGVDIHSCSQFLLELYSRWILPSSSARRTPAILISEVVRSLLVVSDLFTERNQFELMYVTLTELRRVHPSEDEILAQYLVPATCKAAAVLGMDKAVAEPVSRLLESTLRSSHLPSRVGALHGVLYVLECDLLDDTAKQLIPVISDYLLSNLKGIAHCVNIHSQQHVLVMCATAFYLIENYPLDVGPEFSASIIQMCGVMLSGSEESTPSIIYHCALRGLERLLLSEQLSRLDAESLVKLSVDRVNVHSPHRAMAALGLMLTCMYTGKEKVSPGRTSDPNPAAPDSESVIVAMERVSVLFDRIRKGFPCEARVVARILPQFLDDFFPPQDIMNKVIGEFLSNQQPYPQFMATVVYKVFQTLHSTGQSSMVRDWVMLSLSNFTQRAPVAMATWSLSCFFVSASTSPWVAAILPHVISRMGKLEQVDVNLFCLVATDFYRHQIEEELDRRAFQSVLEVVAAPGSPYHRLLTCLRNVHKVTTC
Pf apPOL inh: Pf-apPOL DNA polymerase inhibition; Recombinant Pf-apPOL, molecular beacon fluorescence, 1.5 h; inhibition, % at 10 µM; 0.25% of 210,000 active
Starred values were filed as active, the others as inactive; i = inactive; / = no result given; ! = repeats disagree. Shown is part of a subset that was picked to be rich in hits. Rule as the data show it: active = inhibition above about 50%; inactive = the rest.

SMILES	mHTT-CaM PPI inh	Pf apPOL inh
CC1C(=O)N2CCCc3cc(NC(=O)C(=O)NCCc4c[nH]c5ccccc45)cc1c32 (stereo not given)	76.5*	-7.9
CCOC(=O)N1CCN(C(c2cccs2)c2c(O)cc(C)n(CC)c2=O)CC1 (stereo not given)	-13.4	2.4
O=C1OC2(CCCC2)OC(=O)C1=Cc1c[nH]c2ccccc12	7.0	-16.1
CC(C)c1ccc(OCC(=O)Nc2nnc(-c3ccc(Br)o3)o2)cc1	52.3*	36.6
CCCN(C)C(=O)C1CCCN(c2nccc3sccc23)C1 (stereo not given)	0.6	-12.7
Cc1cccc(COc2ccc3c4c(c(=O)oc3c2)CCC4)c1	-6.0	-0.1
Cc1ccnc(Nc2nc(-c3ccc(O)c(O)c3)cs2)c1	92.0*	0.5
Cc1cc(Br)ccc1OCCCCN1CCN(C)CC1	0.0	-3.2
O=[N+]([O-])c1cccc2c1NC(c1ccccc1F)C1CC=CC21 (stereo not given)	75.0*	-1.6
O=C(CCc1cc2ccccc2[nH]c1=O)N1CCCCC1	-7.4	-3.4
O=C(NCCCN1CCCC1)c1cc2cn(C3CCCC3)cc2s1	15.6	9.5
COc1ccc(C2C(=C(O)c3ccccc3)C(=O)C(=O)N2C)cc1 (stereo not given)	-1.4	-1.9
O=C(Nc1cccc(F)c1)N1CCC2(CC1)Nc1ccccc1-n1cccc12	70.8*	2.1
Cc1ccc(S(=O)(=O)NC(=O)N2CCCN(c3c(Cl)cncc3Cl)CC2)cc1	/	5.0
COc1ccc(S(=O)(=O)CC(=O)Nc2ccc([N+](=O)[O-])cc2OC)cc1	-2.5	-2.5
Cc1ccc2[nH]c3c(c2c1)CCCC3NC(N)=O (stereo not given)	29.9	-9.6
Clc1ccc(OCc2nc(-c3cccc(-c4ccn[nH]4)c3)no2)cc1	2.7	4.0
Cc1ccccc1CNC(=O)c1nnn2c1COC(c1ccc(Cl)cc1)C2 (stereo not given)	-8.5	-2.8
CCOC(CNC(=O)c1ccc(N2CCc3ccccc32)c([N+](=O)[O-])c1)OCC	56.0*	-5.9
Brc1ccc2c(c1)C1CC(c3cccs3)=NN1C1(CCCC1)O2 (stereo not given)	72.0*	-3.1
COc1ccc(C(CCN2CCCC(C)C2)c2c(OC)cc(OC)c3c2OC(=O)CC3c2cc(OC)c(OC)c(OC)c2)cc1 (stereo not given)	53.6*	-1.7
CS(=O)(=NC(=O)Nc1ccccc1)c1cccs1 (stereo not given)	/	-2.6
O=C(c1ccccc1)c1c(-c2ccccc2)csc1Nc1ccccc1	/	5.5
COc1ccc(/C=C2\C(=O)c3ccccc3C2=C(C#N)C#N)cc1OC	92.0*	-1.3
Cc1noc(-c2nn(C)c3c2CN(C(=O)Nc2ccc(Cl)cc2)CC3)n1	58.3*	1.4
SMILES	mHTT-CaM PPI inh	Pf apPOL inh
O=C1CCCC2=C1C(c1ccccc1Cl)n1c(nc3ccccc31)N2 (stereo not given)	-5.0	-11.8
COc1cccc(C2=NC(C(C)C)NC(c3cc(Br)ccc3O)C2)c1 (stereo not given)	81.0*	-1.6
CCCNc1ccc(S(=O)(=O)c2ccccc2)cc1	-8.8	-4.8
O=C1C=CC(=NS(=O)(=O)c2ccc(Cl)cc2)C=C1	48.0	-6.4
Cn1ccc2c(-c3ccccc3F)cc3c(c21)C1CCC3C1 (stereo not given)	13.1	-2.9
CC1CCC2(CC1)N=C(c1ccccc1)C(=O)N2CC(=O)Nc1cccc(Cl)c1 (stereo not given)	70.0*	-6.2
CCN(CC)c1ccc(NC(=O)CCS(=O)(=O)c2cccc3nsnc23)c(C)c1	17.0	-2.2
CC1CC(C)CN(C(=O)c2ccc(Cl)cc2[N+](=O)[O-])C1 (stereo not given)	0.0	1.6
Cc1ccc(-c2nc(N3CCOCC3)c3ccccc3n2)cc1	-3.5	-4.2
CCn1cnnc1C1CCCN(Cc2ccc3cc[nH]c3c2)C1 (stereo not given)	12.1	-5.6
CCN1C(=O)NC2(CCN(S(=O)(=O)c3ccc4c(c3)CC(C)N4C(C)=O)CC2)C1=O (stereo not given)	-1.7	-3.4
O=C(c1ccccc1Br)N1CCc2nc(-c3ccc(F)cc3)ncc2C1	15.3	5.0
CSc1cccc(NC(=O)c2cc3n(n2)CCCN(Cc2ccc(F)cc2)C3=O)c1	18.8	-3.5
O=C(Nc1ccccc1)c1cc(S(=O)(=O)Nc2cccc(Cl)c2)ccc1Br	4.3	8.0
CCOC(=O)C(C)Oc1ccc2c(C)c(-c3ccc(OC)cc3)c(=O)oc2c1 (stereo not given)	-32.2	-9.5
Cc1cccc(N2CCN(C(=O)C3CCCN(c4cc(=O)n(C)c(=O)n4C)C3)CC2)c1C (stereo not given)	51.1*	-2.8
COc1cc(Cl)ccc1C(=O)N1CCN=C1N1CCCCC1	-2.6	-6.1
N=C1S/C(=C\c2ccc(-c3ccc(Cl)c(C(=O)O)c3)o2)C(=O)N1c1nccs1	99.0*	6.7
Fc1ccc(N2CCN(c3ncc4c(n3)CCN(Cc3ccccc3)C4)CC2)cc1	14.1	-4.0
Cc1sc2cc(C(=O)N3CCOCC3)[nH]c2c1CN1CCCC1	23.6	-2.9
O=C(Cc1ccc(F)cc1)N1CCCC1c1nc(-c2cccc(Cl)c2)no1 (stereo not given)	19.9	-1.6
COCCn1c(C2CCN(S(=O)(=O)c3cc(F)ccc3C)C2)nc2ccncc21 (stereo not given)	0.9	1.3
CN(CCO)CCCCOc1ccc2c(c1)C(=O)c1cc(OCCCCN(C)CCO)ccc1-2	60.0*	-1.0
CC(=O)C1=C(C)NC(SCC(=O)c2ccc(Cl)cc2)=C(C#N)C1c1cccc([N+](=O)[O-])c1 (stereo not given)	38.3	-6.8
COc1ccc(CSCC(=O)c2ccc(Cl)c(Cl)c2)c(Cl)c1OC	/	-5.5
SMILES	mHTT-CaM PPI inh	Pf apPOL inh
CCN(CC)c1ccc(C=Nc2ccc(C)cc2)cc1	-4.0	-4.3
CCOc1ccc(S(=O)(=O)N2CCCN(C3CCN(CCOC)C3=O)CC2)cc1 (stereo not given)	7.6	-6.3
CC1Oc2ccccc2C=C1C=C1SC(=S)N(CCC(=O)O)C1=O (stereo not given)	53.3*	-6.7
CC1CC(N(C(=O)c2ccccc2Cl)c2ccccc2)c2ccccc2N1 (stereo not given)	98.0*	-3.2
CCN(CCNC(=O)CN1C(=O)/C(=C/c2ccccc2F)Sc2ccccc21)c1ccccc1	17.0	0.9
CCOc1ccccc1NC(=O)c1c(NC(=O)CNCC2CCCO2)sc2c1CCC2 (stereo not given)	3.0	-2.2
CCCC(=O)NC(c1ccc(C)cc1)c1ccc2cccnc2c1O (stereo not given)	100.0*	8.9
CC(CCN1CCN(c2ccc([N+](=O)[O-])cc2)CC1)c1ccccc1 (stereo not given)	36.4	-11.7
Cc1cc(C)cc(NC(=O)C2CC(=O)N(CCc3c[nH]c4ccc(Cl)cc34)C2)c1 (stereo not given)	100.0*	-2.6
O=C(CSCc1ccccc1)Nc1cccc(-c2cn3cccnc3n2)c1	52.1*	-6.1
Fc1ccc(Nc2nc(-c3ccccc3)cs2)cc1	30.4	1.4
O=C(Nc1ccccc1)c1nc[nH]c1C(=O)Nc1ccccc1	-6.9	-7.8
CC(=O)Nc1ccc(-c2noc(C3CCCN(C(=O)c4ccc(C)c(C)c4)C3)n2)cc1 (stereo not given)	-8.3	1.5
CC(=O)C1=C(C)NC(SCC(=O)c2ccc(Cl)cc2)=C(C#N)C1c1sccc1C (stereo not given)	-44.0	3.7
CCOc1ccc(N=C(NN)c2ccc3ccccc3n2)cc1	55.5*	-7.3
Cc1ccc(-c2nnc(C)c(N3CCC(C)CC3)n2)cc1	82.2*	-0.2
O=C(Nc1ccc(O)c2c(=O)cc(-c3ccccc3Cl)oc12)c1ccc(Br)cc1	21.0	-4.1
COc1cc(CN2COc3ccc4c(c3C2)OC(=Cc2ccccc2)C4=O)cc(OC)c1OC	11.5	-16.0
CC(=O)Nc1cccc(N2CC(C(=O)Nc3ccc(C)cc3C)CC2=O)c1 (stereo not given)	10.4	-0.4
COc1ccc(C2C=C(c3cccc(Br)c3)Nc3ncnn32)cc1 (stereo not given)	59.0*	-10.3
CC1(C)CC2CC(C)(CN2C(=O)C2CCN(S(=O)(=O)c3cccs3)CC2)C1 (stereo not given)	9.0	15.6
CCOc1ccc(S(=O)(=O)N=C2C=CC(=O)c3ccccc32)cc1	72.0*	-4.4

Source: PubChem
